Assay results taken from PubChem BioAssay AID588501 (NMMLSC, 2011).
Screen size: about 360,000 compounds; about 420 (0.12%) were called active. What follows is part of a selection rich in actives, with near analogues and random picks from the rest. A number with no mark means an inactive call. Cut-off read from the data, not from the text of the source: active = inhibition above about 30%; inconclusive = no clear call, values can overlap the other calls; inactive = below that.

The molecules below were run against Lethal factor (Bacillus anthracis) (UniProt P15917) (assay: Bacillus anthracis LF protease inhibitors, primary screen, biochemical, multiplex microsphere, MLPCN library (AID 588501; note: plate controls were buffer without enzyme for full effect and enzyme alone for no effect)). Conditions: multiplex microsphere protease cleavage assay, at 10 µM, hits give high values.
Molecule `COc1cc(NS(=O)(=O)c2ccc(NC(=O)CN3C(=O)c4ccccc4C3=O)cc2)ncn1` has an inhibition of -2.5%. With `O=C(COc1ccc(S(=O)(=O)N2CCCC2)cc1[N+](=O)[O-])N1CCCCC1` the inhibition was -2.5%. For `O=C(c1ccc(Cl)cc1)N1N=C(c2ccccn2)CC1(O)C(F)(F)F` (stereo unspecified), the inhibition was -6.7%. Molecule `COC(=O)C1(C(=O)OC)C/C=C\CN(S(=O)(=O)c2ccccc2[N+](=O)[O-])CCC1` has an inhibition of -1.4%. `COc1ccc(C2c3[nH]c4ccccc4c3CCN2CCCn2cccn2)cc1C` (stereo unspecified) was tested, and the inhibition was 1.2%. Molecule `Cc1ccc2c(c1)C(O)(CC(=O)c1cccnc1)C(=O)N2` (stereo unspecified) has an inhibition of -1.9%. For `CCC1CCc2c(sc(NC(C)=O)c2C#N)C1` (stereo unspecified), the inhibition was 2.5%. `COCC(C)NCc1cc(Br)ccc1OC` (stereo unspecified) gave an inhibition of -4.9%. `CCN(Cc1ccccc1)C(=O)CCS(=O)(=O)c1ccc2c(c1)oc(=O)n2C` showed an inhibition of 0.5%. Work on `O=S(N1CCCCCC1)C12CC3CC(CC(C3)C1)C2` (stereo unspecified) yielded an inhibition of -5.3%. `O=C(NN1C(=O)C2CCCCC2C1=O)c1ccco1` (stereo unspecified) showed an inhibition of 15.5%. With `O=[N+]([O-])c1ccc(NC(=S)N2CCN(c3ccccn3)CC2)cc1` the inhibition was 1.1%. `O=C(c1ccc(F)cc1)n1c(=S)nc2ccccn21` was tested, and the inhibition was -9.4%. In the case of `CCn1c(CNC(=O)c2cc(OC)c(OC)c(OC)c2)cc2cc(C)ccc21`, the inhibition is reported as -7.8%. `COCCNc1ncnc2c1nc1n2CCCC1` was tested, and the inhibition was 0.3%. Molecule `Cc1cccc(N2CCN(C(C)C(=O)N3CCc4ccccc43)CC2)c1C` (stereo unspecified) has an inhibition of -6.6%. Work on `Cc1ccc(CSCC2Nc3ccc(C(=O)N4CCN(c5ccc(F)cc5)CC4)cc3NC2=O)cc1` (stereo unspecified) yielded an inhibition of -0.9%. With `COCCn1c(N)c(NCc2ccccc2)c(=O)[nH]c1=O` the inhibition was -3.2%. Work on `COc1ccccc1CNC(=O)c1cc(-c2cc(F)ccc2OC)n[nH]1` yielded an inhibition of -4.6%. For `C=CC[C@H](CC(=O)OC(C)(C)C)C(=O)OC[C@H]1CCCN1C(=O)[C@H](CC=C)CC(=O)N(CCO)Cc1ccccc1`, the inhibition was 1.8%. Molecule `COc1ccc(-c2[nH][nH]c(=O)c2NC(=O)c2ccc([N+](=O)[O-])cc2)cc1` has an inhibition of 6.4%. Work on `CC(=O)c1ccc(N2C(=NC(=O)C(C)C)SC3CS(=O)(=O)CC32)cc1` (stereo unspecified) yielded an inhibition of -2.5%. Molecule `O=C(CCNC(=O)c1ccc([N+](=O)[O-])cc1)Nc1ccccc1N1CCOCC1` has an inhibition of 3.7%. `CC(C)n1c(SCC(=O)Nc2ccccc2N2CCCCC2)nc2c1c(=O)n(C)c(=O)n2C` showed an inhibition of 0%. Molecule `CCN(C(=O)COC(=O)c1ccccc1O)c1cccc2ccccc12` has an inhibition of -1.8%. With `CC1(c2ccc(Cl)cc2)NC(=O)N(CC(=O)c2ccc3c(c2)OCO3)C1=O` (stereo unspecified) the inhibition was -2.8%. In the case of `CN(Cc1cn(Cc2ccc(C(F)(F)F)cc2)nn1)C1CN(Cc2cn(Cc3ccc(C(F)(F)F)cc3)nn2)S(=O)(=O)C1` (stereo unspecified), the inhibition is reported as -0.1%. `O=C(/C=C(O)/C=C/c1ccc(O)cc1)/C=C/c1ccc(O)cc1` was tested, and the inhibition was 31.4% (active). `CCOCC(=O)NCc1ccc2c(c1)cc(C)n2C` was tested, and the inhibition was -2.3%. In the case of `CCC(CC)C(=O)Nc1cc(C(=O)OC)cc(C(=O)OC)c1`, the inhibition is reported as -1.3%. Molecule `O=C(O)C1CCCN(CCC=C(c2ccccc2)c2ccccc2)C1` (stereo unspecified) has an inhibition of -6.7%. `O=S(=O)(Nc1cccc(-n2cnnn2)c1)c1cnc(Cl)c(Cl)c1` was tested, and the inhibition was 1.8%. With `COc1cc(C(=O)NCc2ccc3c(c2)cc(C)n3C)cc(OC)c1OC` the inhibition was 34.6% (active). `O=[N+]([O-])c1ccc(C(S(=O)(=O)Cc2ccccc2)S(=O)(=O)Cc2ccccc2)cc1` was tested, and the inhibition was -1.4%. `Cn1c(SCC(=O)c2ccccc2)ncc(C(=O)Nc2ccc(F)cc2)c1=O` gave an inhibition of -1.5%. `O=C(Nc1nnc(C2CC2)s1)C1=NN(C2CCS(=O)(=O)C2)C(=O)CC1` (stereo unspecified) gave an inhibition of 1.6%. With `CCCCC(CC)CNC(=O)C(=O)C1C(=O)Nc2ccccc21` (stereo unspecified) the inhibition was -2.2%. With `N#CC(Cc1cc2ccccc2n1S(=O)(=O)c1ccccc1)OCc1ccccc1` (stereo unspecified) the inhibition was -10.4%. Work on `CNC(=O)c1nnn(-c2ccccc2)c1C(=O)NC` yielded an inhibition of -0.6%. `COc1cc(-c2nc(S(=O)(=O)c3ccc(Cl)cc3)c(N(C)C)o2)cc(OC)c1OC` showed an inhibition of 0%. Molecule `COc1ccc(OCC(=O)NCCc2ccc(S(N)(=O)=O)cc2)cc1` has an inhibition of -1.2%. Work on `CC(C)C[C@@H]1Cc2[nH][nH]c(=O)c2[C@H](CCc2ccccc2)O1` yielded an inhibition of -14.1%. `CCOC(=O)C1CCN(Cc2coc3ccc(Cl)cc3c2=O)CC1` showed an inhibition of 0.9%. `CC(C)c1c(O)nc(SCCOc2ccc(Cl)cc2)[nH]c1=O` showed an inhibition of -0.5%. In the case of `CC(C)[C@@H](NC(=O)OC(C)(C)C)C(=O)NCC1CCC(C(=O)N[C@@H](Cc2ccccc2)C(=O)O)CC1` (stereo partly specified), the inhibition is reported as 9%. `CCOc1ccccc1-c1nc(CN2CCC(C(=O)N3CCOCC3)CC2)c(C)o1` showed an inhibition of 0.2%. Molecule `Fc1ccccc1OCCCCn1cncn1` has an inhibition of 7.4%. For `CC(=O)OCCN(CCCn1c(-c2ccncc2)nc2ccccc21)c1nc(-c2ccc(C)cc2)cs1`, the inhibition was 41.1% (active). Molecule `CC(O)CN(Cc1ccc(Cl)cc1)CC(C)O` (stereo unspecified) has an inhibition of 0.1%. `COc1cc(S(=O)(=O)N2CCN=C2c2ccccc2)ccc1Cl` was tested, and the inhibition was -0.6%. `Cc1ccc(-n2ncc3c2CC(C)(C)CC3NC(=O)CCc2cnn(C)c2)cc1` (stereo unspecified) gave an inhibition of 3%. `COc1ccc(NC(=S)N2CCc3cc(OC)c(OC)cc3C2)cc1` showed an inhibition of -2.2%. For `CCOC(=O)c1ccc(NC(=S)N2CCN(c3ccccn3)CC2)cc1`, the inhibition was -15.7%. For `O=C(Nc1cccc(F)c1)[C@@H]1CCCN1`, the inhibition was 41.3% (active). In the case of `CCOc1cc(/C=C(/C#N)c2ccc(Cl)cc2)cc(Cl)c1OCC(=O)O`, the inhibition is reported as 2.5%. `CCOc1ccc(CCNC(=O)C2=C(C)C(=O)OC23CCC(C)CC3)cc1OCC` (stereo unspecified) was tested, and the inhibition was 1.1%. `CC(C)(C)OC(=O)NC(Cc1ccccc1)C(=O)NC(CSC1CCCCO1)C(=O)NN` (stereo unspecified) was tested, and the inhibition was 39.5% (active). For `Cc1nccn1-c1ccc(NC(=O)[C@H]2O[C@@H](n3cnc4c(N)ncnc43)[C@H](O)[C@@H]2O)cc1`, the inhibition was 0.8%. With `COc1cc(-c2nnc(Cn3cc(C(F)(F)F)ccc3=O)o2)cc(OC)c1OC` the inhibition was 11.3%. `CN1CCc2nc(SC(C(=O)O)c3ccccc3)c(C#N)c(-c3cccs3)c2C1` (stereo unspecified) was tested, and the inhibition was -13.7%. `COC(=O)c1ccc(CSc2nc3cc(Cl)ccc3o2)cc1` showed an inhibition of -2.5%. For `Cc1cc(NCc2cccnc2)no1`, the inhibition was 4.1%. For `Cc1cc2nc(SCCN3CCOCC3)[nH]c2cc1C`, the inhibition was 7.8%. Work on `CCCn1nnnc1NC(=O)COc1ccc(Cl)cc1C` yielded an inhibition of -6.9%. Work on `COC(c1ccccc1)c1nnc(CCC(=O)N2CCN(CCOc3ccccc3)CC2)o1` (stereo unspecified) yielded an inhibition of 0.2%. `Cc1cc(C)c2nc(SCC(=O)N(C)C3CCS(=O)(=O)C3)cc(C)c2c1` (stereo unspecified) gave an inhibition of 0.4%. `Nc1cccc(-c2cncc(N3CCN(Cc4ccccn4)CC3)n2)c1` was tested, and the inhibition was -2.8%. `COc1ccc(NC(=O)c2cn(CCC#N)nc2-c2ccc([N+](=O)[O-])cc2)cc1` showed an inhibition of -4.4%. Work on `Clc1ccc(Cn2ncc3c(NCc4cccnc4)ncnc32)cc1` yielded an inhibition of -6.4%. `CCn1c(CSc2nncn2-c2ccc(OC)cc2)nc2cc(S(=O)(=O)N(C)C)ccc21` showed an inhibition of -15%. In the case of `CCc1ccccc1NC(=S)Nc1cc(OC)c(NC(=O)C(C)C)cc1OC`, the inhibition is reported as 5.6%. For `O=C(COc1ccc(Cl)cc1)NCc1nnc(SCC(=O)NCC2CCCO2)o1` (stereo unspecified), the inhibition was -1%. With `COc1ccc(-c2nc3ccccc3n2CCC(C)C)cc1OC` the inhibition was 0.7%. With `O=C1N[C@@H](Cc2ccccc2)C(=O)N2[C@@H]3N(S(=O)(=O)c4ccc(F)cc4)c4ccccc4[C@]3(Br)C[C@@H]12` the inhibition was -0.7%. `CCCCN(C(=O)c1ccc(S(=O)(=O)N2CCOCC2)cc1)C1CCS(=O)(=O)C1` (stereo unspecified) showed an inhibition of 0.4%. With `COc1ccccc1OCCC(=O)OCC(=O)NCc1ccccc1` the inhibition was -1.1%.
